A selection: hits, their analogues and other compounds. The true share with any hit is near 11%.
L major viab: reduces viability of Leishmania major promastigotes; 200,000 compounds, 9% hits; resazurin fluorescence viability; inhibition, % at 10 µM; in the data active = inhibition above about 50%;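 also: promastigotes grown with compound for 44 hours at 28 °C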
Autophagy HCS: modulators of autophagy; 190,000 compounds, 0.98% hits; AID 463193; MEF GFP-LC3 puncta imaging; test concentration mostly 10 µM; calls only at 10 µM (by protocol);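 active = percentage of spot-positive cells more than 3 SD above its plate mean, without a fluorescence outlier flag or 80% toxicity; inconclusive = no clear call, values can overlap the other calls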;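 also: spot-positive cell cutoff set from DMSO-treated cells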
WT yeast gro inh: growth inhibition of WT yeast, mitochondrial fusion screen | 190,000 compounds, 2.1% hits | inhibition, % at 10 µM | mitochondrial fusion phenotypic screen, WT strain; in the data active = inhibition above about 58%; tested in S. cerevisiae
Insulin prom up: MIN6 insulin promoter up-regulation | z-score at 5 µM | MIN6 insulin promoter-GFP reporter, high-content imaging; active compounds read high | AID 1625 | 190,000 compounds, 0.3% hits;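 active = z-score above 3 at 5 µM with at least 500 cells counted in the well; inconclusive = wells under 500 cells, flagged as cytotoxic or low count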
Insulin prom inh: TRM-6 insulin promoter activity inhibition; TRM-6 cells (human fetal islet line), insulin promoter-eGFP reporter, imaging; reporter expression induced with tamoxifen; inhibition, % at 2 µM; 130,000 compounds, 0.9% hits; AID 1273;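 active = inhibition above the mean plus 3 SD, with well images judged a real hit on visual review, cut at about 60% in these data, passing the limit was not always enough; inconclusive = inhibition over the cutoff but images rejected on review; inactive = inhibition not above the cutoff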
* hit, by the source's call; i = inactive; ? = inconclusive; · = no result shown; + = active, no number.

SMILES	L major viab	Autophagy HCS	WT yeast gro inh	Insulin prom up	Insulin prom inh
CN(C)c1ccc(C2C3C(=O)NC(=O)C3ON2c2ccc(Cl)cc2)cc1 (centres undefined)	-9	i	7	0.86	·
Cc1ccc(CN2CCN(CC3CC4C=CC3C4)CC2)cc1 (centres undefined)	96*	i	8	0.33	·
Cc1ccc(/C=C/C(=O)O)cc1S(=O)(=O)NC1CCS(=O)(=O)C1 (centres undefined)	-8	i	-6	0.55	·
O=C(Nc1ccc2c(c1)CCC2)c1cccc(F)c1	83*	i	-3	-0.02	-16
NC(=O)C1CCN(c2ncccc2[N+](=O)[O-])CC1	-5	i	-2	0.39	·
CCSc1ncnc2sc(C)c(C)c12	-2	+	24	0.75	41
Cc1ccc(CNC(=O)CSCc2ccccc2)cc1	-8	+	-17	-0.07	·
O=C(Cc1ccc(Cl)cc1)Nc1ccc(-c2nnc(-c3ccco3)o2)cc1	6	i	11	-1.9	·
Cc1cccc(Sc2c([N+](=O)[O-])ncn2C)c1	93*	i	55	-0.34	·
Cc1cccc(C(=O)NC(=S)Nc2ccc(Cc3ccncc3)cc2)c1	45	i	61*	-0.13	-29
CC(C)N(CCNCC(O)COc1ccc(C(C)(C)c2ccccc2)cc1)C(C)C (centres undefined)	94*	i	56	0.03	·
Cc1ccc(C(C)C)cc1OCCOCCN1CCCC1	100*	i	11	-1.1	-38
COc1ccc(C(C[N+](=O)[O-])c2c(-c3ccccc3)cc3ccccn23)cc1OC (centres undefined)	100*	i	39	-0.61	14
Cc1ccc(NC(=S)NNC(=O)c2ccccc2O)c(C)c1	-2	i	26	1.3	·
[N-]=[N+]=CC(=O)C(c1ccccc1)(c1ccccc1)c1ccccc1	·	·	·	0.27	·
Cc1ccc(Cn2c(Cc3ccccc3)nc3ccccc32)cc1	13	i	71*	0.29	52
C/C(=N\NC(=O)CC1(C)OCCO1)c1cccs1	1	+	3	0.36	36
COC(=O)c1c(NC(=O)CSc2nnc(-c3ccco3)n2Cc2ccccc2)sc(C)c1C	65*	i	48	-2.6	-1
COc1ccc(C(=O)ON=C2C=C(C)C(=O)C(C)=C2)cc1	100*	i	-6	0.08	6
Cc1cc(NC(=O)CSc2nnc(-c3cccnc3)n2Cc2ccccc2)no1	7	i	-4	-1	·
CCN1CCCC1CNC(=O)c1ccc(N2CCCC2=O)cc1 (centres undefined)	4	i	24	-0.17	-14
CO/N=C/C(=N\Nc1ccc(OC)cc1)C(=O)c1ccc(F)cc1	0	i	1	0.69	29
CCn1c(C)[n+](CC)c2ccc(C(=O)N(C)c3ccccc3)cc21	-4	i	6	0.08	·
CCCNCC1C(Oc2ccc(Cl)cc2Cl)C(=O)N1c1cccc(C)c1C (centres undefined)	72*	+	66	-1.5	-208
COC(=O)c1ccc(Cn2nc(C)c(Cl)c2C)o1	1	i	-3	1	5
SMILES	L major viab	Autophagy HCS	WT yeast gro inh	Insulin prom up	Insulin prom inh
Cc1ccc(S(C)(=O)=O)cc1S(=O)(=O)Nc1ccccc1	50*	i	-6	0.04	-19
COCCn1nnnc1C(c1ccccc1)N1CCN(c2ccccc2)CC1 (centres undefined)	1	i	-8	·	12
COc1cc(NC(=S)NC(=O)CC(C)C)ccc1NC(=O)c1cc2ccccc2o1	1	i	1	-0.19	-9
CNC(=O)c1ccsc1NC(=O)c1ccc(S(=O)(=O)N2CCCc3ccccc32)cc1	100*	i	52	-2.3	17
C=CCN1C2CCCC1CC(NC(=S)Nc1ccc(Cl)cc1)C2 (centres undefined)	96*	i	-1	-0.28	·
COC(=O)CNC(=O)COC(=O)/C=C/c1ccc(F)cc1	-5	i	-14	0.1	18
CN(Cc1ccccc1)C(=O)c1ccccc1-c1ccccc1	13	i	12	-0.1	·
Cc1nc(SCC(=O)NCc2ccco2)c2c(=O)n(C)c(=O)n(CC(C)C)c2n1	-8	i	-10	-1	·
COc1ccc(C(=O)Cc2ccccc2)cc1OC	-6	i	-3	-0.29	-38
COc1ccc(N2CCN(C(=O)c3ccccc3Br)CC2)c([N+](=O)[O-])c1	-5	i	24	0.28	·
CC12CCC(c3c(C(=O)Nc4nccs4)nn(-c4ccccc4)c31)C2(C)C (centres undefined)	100*	i	76*	0.31	·
CN(Cc1ccccc1)CC(O)COc1ccc(CNCCOc2cccnc2)cc1 (centres undefined)	84*	i	1	0.22	·
COC(=O)c1ccc(NC(=O)C(=O)N2CCN(C(=S)Nc3ccc(C)cc3)CC2)cc1	66*	i	19	0.2	-19
CN(Cc1ccccc1)C(=O)C1CCCN(Cc2ccc(Cl)cc2)C1 (centres undefined)	89*	i	9	-0.2	-28
C(=N\Nc1ncnc2sc3c(c12)CCC3)/c1cccs1	21	i	58	-0.55	·
C/C(=N/NC(=O)C(O)(c1ccccc1)c1ccccc1)c1ccc([N+](=O)[O-])o1	96*	i	-2	-0.45	·
Nc1ccccc1C(=O)N/N=C1\C2CN3CCN(C2)CC1(c1ccccc1)C3	22	i	0	-0.16	7
CCCS(=O)(=O)c1c(S(=O)(=O)CCC)c2ccccn2c1C(=O)OC	-1	i	1	-0.29	4
COc1ccccc1/C=C(/CC(=O)NCc1ccc2c(c1)OCO2)c1nc2ccccc2s1	93*	i	32	0.32	17
Cc1ccc(S(=O)(=O)N2CCSC2=Nc2ccccc2)cc1	·	·	·	1.3	·
Cc1ccc(C(=O)N/C(=C\c2ccc(-c3ccc([N+](=O)[O-])cc3)o2)C(=O)NC2CCS(=O)(=O)C2)cc1 (centres undefined)	-2	i	0	-0.14	·
COc1ccc(OCCC(=O)NCCN2CCOCC2)cc1	-1	i	-10	-1	12
CC1CC(C)(C)NC(=S)N1CCCC(=O)N1CCN(c2ccc(F)cc2)CC1 (centres undefined)	82*	i	5	-0.52	3
CCOc1ccccc1NC(=O)c1ccc(Cl)c(NC(=O)CC(c2ccccc2)c2ccccc2)c1	70*	i	0	-0.4	-58
COc1cc(OC)c(OC)cc1/C=N/NC(=O)CCc1c(C)n[nH]c1C	·	·	·	0.08	·
SMILES	L major viab	Autophagy HCS	WT yeast gro inh	Insulin prom up	Insulin prom inh
COc1ccc(-c2nc3ccccn3c2CN2CCN(c3ccccc3F)CC2)cc1	85*	i	82*	-0.19	-67
COc1ccc(C(=O)N2CCN(C(=O)Cc3ccccc3)CC2)cc1	-8	i	-5	-0.19	·
CCOC(=O)c1c(C)oc2c1c(C(c1ccncc1)N1CCOCC1)c(O)c1ccccc12 (centres undefined)	73*	i	32	·	0
CS(=O)(=O)N1CCN(C(=O)COc2ccccc2)CC1	11	+	5	-0.19	·
C/C(=C\c1ccccc1)CN1CCN(c2ccccc2F)CC1	-2	i	7	-0.42	19
COc1cc(C(=O)NCc2nnc(SCC(=O)N3CCc4ccccc43)o2)cc(OC)c1OC	1	i	2	-0.15	11
CCOc1cc(/C=C2/C(=O)ON=C2C)ccc1OCc1ccccc1	40	i	2	1	-129
Cc1ccc(S(=O)(=O)NC2=C(N3CCN(Cc4ccccc4)CC3)C(=O)c3ccccc3C2=O)cc1	97*	i	16	-0.02	50
